Measured values: PubChem BioAssay AID720534 (National Center for Advancing Translational Sciences (NCATS), 2013)
The whole screen tested about 1,600 compounds, of which about 990 (62%) were called active. Another 30% or so got no clear call; they are omitted. The call rests on the fitted dose curve; in most records, active means well fitted inhibition curve with a large enough effect; inconclusive means small, poorly fitted or top-dose-only effect; inactive means no such curve, though single readings can be large or run the other way. So high a share suggests a set chosen from earlier hits. These entries were drawn from the full list.

Assay: qHTS for Inhibitors of TGF-b: Confirmation of Cherry Picks; further: nearly all actives have a fitted effect of over 65% in size
Conditions: HepG2 CAGA-GFP TGF-b reporter, GFP fluorescence, 18 h, cells stimulated with TGF-beta, 500 pg/mL; series mostly up to 46.1 µM; activity, negative = inhibition: at the top concentration
Procedure, shortened: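 Smad3-responsive CAGA-GFP HepG2 reporter assay. Compounds preceded a 500 pg/mL TGF-beta challenge lasting 18 h at 37 degrees C; normalization used unstimulated cells as full inhibition and stimulated DMSO controls as none.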
On the % scale 0 is the no-effect control and ±100 the full control effect; potency means the concentration at half of the fitted maximal effect.

Potency, active:
c1ccc2cc3c(NCCN4CCOCC4)ccnc3cc2c1 18.4 µM
Clc1ccc2c(c1)C1=C(C(c3ccncc3)O2)C(c2ccc(Br)cc2)n2ncnc2N1 (configuration not stated) 2.31 µM
OCCCNc1nccc(-c2cc(Nc3cccc(Cl)c3)ncn2)n1 0.411 µM
CN(c1ccccc1)S(=O)(=O)c1ccc(C(=O)N2CCN(c3ccccc3Cl)CC2)cc1 5.8 µM
O=C(Nc1nnc(S(=O)(=O)N2CCCCCC2)s1)c1cccc(Br)c1 23.1 µM
CN(C)CCNC(=O)c1ccc(Cl)c2cc3ccccc3nc12 3.26 µM
Cc1ccc(CN2CC(N3CCC(Cc4ccccc4)CC3)CS2(=O)=O)cc1 (configuration not stated) 20.6 µM
CCOc1ccc(CCN2C(=S)N([C@@H](CC(C)C)CN3CCC[C@@H]3CN3C(=S)NC[C@@H]3Cc3ccc(O)cc3)C[C@@H]2CC(C)C)cc1 18.4 µM
COc1cccc2sc(N(CCCN(C)C)C(=O)CCS(=O)(=O)c3ccccc3)nc12 3.26 µM
Cc1cccc(NC(=O)c2nc(S(=O)(=O)Cc3ccccc3)ncc2Cl)c1 4.11 µM
COc1cc(NC(=O)COC(=O)c2ccc([N+](=O)[O-])s2)cc(OC)c1OC 23.1 µM
CCCOc1ccc(F)cc1-c1cc(C(=O)Nc2ccc(F)c(Cl)c2)[nH]n1 20.6 µM
Cc1cccc(NS(=O)(=O)c2ccc(-c3cnc(C4CC4)o3)cc2)c1 16.4 µM
COc1cc(NC(=O)c2ccccc2NS(=O)(=O)c2ccc(Cl)s2)cc(OC)c1 5.8 µM
CCC(C)N1C(=O)S/C(=C/c2ccc(Sc3nc4ccccc4[nH]3)o2)C1=O (configuration not stated) 5.17 µM
COc1ccc(CNC(=O)C[C@H]2C[C@H](C(=O)N3CCOCC3)[C@@]3(CCC4CCCC4)c4[nH]c5ccc(Cl)cc5c4CCN3C2=O)cc1OC 4.61 µM
CN(C)c1nc(N)nc(CSc2nnnn2-c2cccc3ccccc23)n1 7.31 µM
CCN(CC)C(=O)C1=C(C)N(Cc2ccc(C(C)(C)C)cc2)C(=O)C(CC(=O)NCc2cccc3ccccc23)C1 (configuration not stated) 14.6 µM
CCCOc1ccccc1C1CC(=O)Nc2cc3c(cc21)OCO3 (configuration not stated) 8.2 µM
S=C(NCC1COc2ccccc2O1)Nc1ccc(Br)cc1 (configuration not stated) 18.4 µM
OCC1OC(n2cnc3c(N4CCCC4)ncnc32)C(O)C1O (configuration not stated) 2.59 µM
O=C(Nc1ccc(Br)cn1)c1ccc([N+](=O)[O-])o1 18.4 µM
O=[N+]([O-])c1ccccc1S(=O)(=O)Nc1cccc2cccnc12 13 µM
O=C(/C(=C/c1cccc(Cl)c1)c1nc2ccccc2[nH]1)c1ccccc1 2.91 µM
Cc1cccc2sc(N(CCCN(C)C)C(=O)CCS(=O)(=O)c3ccccc3)nc12 5.17 µM
Cc1nc(/N=C(\N)NC(=O)NC2CCCCC2)nc2ccccc12 11.6 µM
COc1cc(NC(=O)c2[nH]cnc2C(N)=O)cc(C(=O)Nc2cccc(C(F)(F)F)c2)c1 16.4 µM
Cc1ccnc(NC(=O)C2CCN(S(=O)(=O)c3c(C)c(C)cc(C)c3C)CC2)c1 7.31 µM
COc1cc(CC(=O)Nc2nc(-c3ccc(F)c(F)c3)cs2)cc(OC)c1OC 11.6 µM

activity, negative = inhibition, inactive:
COc1ccc(CC(=O)Nc2ccccc2NC(=O)c2ccco2)cc1OC -18%
COc1ccc(C)cc1S(=O)(=O)N1CCN(S(=O)(=O)c2cc(C(=O)O)ccc2C)CC1 -6.42%
O=C(Nc1ccc(C2CC2(Cl)Cl)cc1)c1cccc([N+](=O)[O-])c1 (configuration not stated) -80.8%
